From PubChem BioAssay (NCATS) come the findings set out here.

Results filed as inconclusive are left out. Calls of active or inactive are those of the source. Calls follow the shape of the dose curve; as a rule, active = well fitted cell-killing curve with a large enough effect; inconclusive = small, poorly fitted or top-dose-only effect; inactive = flat fitted curve, though single readings scatter.

This test in a line: Cell Viability - LYMP2-013 (AID 970).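 Also: 0% = DMSO only and full inhibition = tetraoctylammonium bromide control; nearly all actives have a fitted effect of over 55% in size.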 The settings on record: LYMP2-013 lymphoblastoid cells viability; series mostly up to 92.2 µM; activity change, negative = cytotoxic: at the top concentration. From the text:
NIH Chemical Genomics Center [NCGC]
NIH Molecular Libraries Screening Centers Network [MLSCN]
National Institutes of Environmental Health Sciences [NIEHS]
National Toxicology Program [NTP]
We have developed a 1536-well cell-based assay for quantitative high throughput screening (qHTS) against a number of cell lines to determine in vitro cytotoxicity of small molecules. This particular assay uses a human lymphoblastoid cell line (LYMP2-013) purchased from Coriell Institute for Medical Research.
NCGC Assay Protocol Summary:
The CellTiter-Glo luminescent cell viability assay (Promega) is a homogeneous method to measure the number of viable cells in culture. The end point readout of this assay is based on quantitation of intracellular ATP, an indicator of metabolic activity, using the luciferase reaction. Luciferase catalyzes the oxidation of beetle Luciferin to oxyluciferin and light in the presence of ATP. The luminescent signal is proportional to amount of ATP present.
Using the CellTiter-Glo luminescent cell viability assay, the amount of cellular ATP was measured in the lymphoblastoid cell line with complete culture medium following compound treatment for 24 hours. The assay was performed in opaque white Kalypsys 1536-well plates. In the screen, tetraoctylammonium bromide was used as positive control. Library compounds were measured for their ability to cause acute toxicity in the cell line, as reflected by a decrease in intracellular ATP levels, in a concentration-dependent manner. […] AC50 values were determined from concentration-response data modeled with the standard Hill equation.
qHTS protocol for CellTiter Glo lymphoblastoid cellular assay
[Step] [Parameter] [Value] [Description]
1. Reagent; 5 uL; 2500 lymphoblastoid cells/well
2. Time; 5 hr; 37 C incubation
4. Controls; 23 nL; Tetraoctylammonium bromide 6.4pM to 92 uM
5. Time; 24 hr; 37 C incubation
6. Reagent; 5 uL; CellTiter Glo reagent
7. Time; 30 min; Room Temperature
8. Detection; Luminescence; Viewlux plate reader
Keywords: cell viability, cytotoxicity, lymphoblastoid cell line, luminescence, NTPHTS, NTPHTS_NCGC, NIEHS, DSSTox, MLSMR, MLSCN, NIH Roadmap, qHTS, NCGC
As to `Cc1cc(N=Nc2ccccc2C)ccc1N`, the “activity change, negative = cytotoxic” value is -7.26% (inactive).

On to `c1ccoc1`, for which the “activity change, negative = cytotoxic” value is -6.03% (inactive).

For the molecule `CCCC[N+](=O)[O-]`, the “activity change, negative = cytotoxic” value is -17.5% (inactive).

As for `O=[N+]([O-])c1cccc2c([N+](=O)[O-])cccc12`, the “activity change, negative = cytotoxic” value was -8.72% (inactive).

On to `S=C1NCCN1`, for which the “activity change, negative = cytotoxic” value was -7.23% (inactive).

For the molecule `CN=C=O`, the “activity change, negative = cytotoxic” value was -3.64% (inactive).

On to `CC(C)(Cl)[N+](=O)[O-]`, for which the “activity change, negative = cytotoxic” value was 1.3% (inactive).

`CC(C)(C)OOC(=O)c1ccccc1`: the “activity change, negative = cytotoxic” value is -7.47% (inactive).

For `CCCN(CCC)c1c([N+](=O)[O-])cc(C(F)(F)F)cc1[N+](=O)[O-]`, the “activity change, negative = cytotoxic” value was -4.86% (inactive).

In the case of `c1ccc(P(c2ccccc2)c2ccccc2)cc1`, the “activity change, negative = cytotoxic” value is -3.36% (inactive).

In the case of `CC(C)CON=O`, the “activity change, negative = cytotoxic” value is -3.12% (inactive).

`ClCCOCOCCCl`: the “activity change, negative = cytotoxic” value is -5.36% (inactive).

Turning to `Clc1ccc(C(Cl)(Cl)Cl)cc1Cl`, the “activity change, negative = cytotoxic” value was -0.552% (inactive).

With `C=CCO`, the “activity change, negative = cytotoxic” value was 4.7% (inactive).

With `CCNCC`, the “activity change, negative = cytotoxic” value was -1.77% (inactive).

As to `N#CCCCCC#N`, the “activity change, negative = cytotoxic” value is -2.07% (inactive).

With `CCCCOCC1CO1` (stereo not given), the “activity change, negative = cytotoxic” value is -9.45% (inactive).

For the molecule `N#CCCC#N`, the “activity change, negative = cytotoxic” value is -11.3% (inactive).

As to `CCCCC#N`, the “activity change, negative = cytotoxic” value was -5.55% (inactive).

With `Oc1cc(Cl)cc(Cl)c1`, the “activity change, negative = cytotoxic” value is -2.26% (inactive).

`O=C(O)C(Br)Br`: the “activity change, negative = cytotoxic” value is -9.28% (inactive).

On to `BrC(Br)Br`, for which the “activity change, negative = cytotoxic” value was -3.33% (inactive).

With `O=[N+]([O-])c1ccccc1O`, the “activity change, negative = cytotoxic” value was -4.93% (inactive).

In the case of `Cc1cc(-c2ccc(N)c(C)c2)ccc1N`, the “activity change, negative = cytotoxic” value was 3.77% (inactive).

Turning to `Cc1ccc([N+](=O)[O-])cc1`, the “activity change, negative = cytotoxic” value is -0.589% (inactive).

Regarding `COc1ccc(C=O)cc1`, the “activity change, negative = cytotoxic” value was -12.3% (inactive).

Take `Clc1cccc2ccccc12`: the “activity change, negative = cytotoxic” value is -0.688% (inactive).

In the case of `CC(C)[C@]12CC(=O)[C@H](C)[C@H]1C2`, the “activity change, negative = cytotoxic” value is -3.16% (inactive).

Turning to `O=c1ccc(=O)[nH][nH]1`, the “activity change, negative = cytotoxic” value was -4.99% (inactive).

With `[N-]=[N+]=[N-]`, the “activity change, negative = cytotoxic” value was -1.84% (inactive).

Regarding `CCCCOC(C)=O`, the “activity change, negative = cytotoxic” value was -4.09% (inactive).

As for `Nc1cccc(Cl)c1`, the “activity change, negative = cytotoxic” value was -7.44% (inactive).

With `ClCc1ccccc1`, the “activity change, negative = cytotoxic” value is -4.84% (inactive).

On to `CCOS(C)(=O)=O`, for which the “activity change, negative = cytotoxic” value was 0.896% (inactive).

Take `ClC=CCl`: the “activity change, negative = cytotoxic” value is 0.869% (inactive).

For `O=C(O)C(Br)CBr` (stereo not given), the “activity change, negative = cytotoxic” value was -19.2% (inactive).

Turning to `CCC#N`, the “activity change, negative = cytotoxic” value was 1.03% (inactive).

As for `CC(Cl)CCl` (stereo not given), the “activity change, negative = cytotoxic” value was -0.813% (inactive).

`OCCOCCO`: the “activity change, negative = cytotoxic” value was -12.1% (inactive).

For the molecule `CN(C)c1ccc(N=Nc2ccccc2)cc1`, the “activity change, negative = cytotoxic” value was -13.7% (inactive).
